Laboratory results: PubChem BioAssay

Experiment: compound binding in COS7 lysate, probe aLAP1, primary screen, cell lysate, small-molecule microarray (AID 1124);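 note: lysate comes from COS7 cells expressing LAP1 and is applied at 0.3 µg/mL; score merges spot fluorescence near 667 nm with signal-to-noise over triplicate slides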
Details: probe aLAP1, fluorescence, higher = more signal

| SMILES | composite z-score |
| --- | --- |
| CON=C(C)CCN1CCCCc2nc(C)c(C)cc21 | -0.244 |
| CCOC(=O)[C@H](Cc1ccccc1)NC(=O)CCC1CC(OC(=O)NCc2cccc3ccccc23)CC2(CCCC(COC(=O)NCC3CCCCC3)O2)O1 (stereo partly specified) | 0.395 |
| CO[C@H]1COC(=O)CCC[C@H](C)[C@@H](OC)COC(=O)CC=C[C@@H]1C | -0.0711 |
| C[C@H]1C=CCC(=O)OC[C@H](C)C(=O)N2CCC[C@H]2C(=O)OC1 | 0.374 |
| CC(=O)OC[C@H]1O[C@H](CCON=C(C)C)C=C[C@@H]1OC(C)=O | -0.0375 |
| CC(C)[C@@H](OCc1ccccc1)[C@H](C)C=NO[C@@H](C)c1cn([C@H](CO)Cc2ccccc2)nn1 | -0.0074 |
| O=C1C2=CC[C@H]3C(=O)N(C4CCCCC4)C(=O)[C@H]3[C@H]2[C@H](O)[C@@H]2O[C@H]12 | -0.17 |
| CC(C)(C)N1C(=O)[C@H]2[C@H]3[C@H](O)[C@H](O)CC(=NNC(=O)OCc4ccccc4)[C@H]3CC[C@H]2C1=O | -0.0026 |
| CC(C)(C)N1C(=O)[C@H]2[C@H]3[C@H](O)[C@H](O)CC(=NNC(=O)OCc4ccccc4)[C@@H]3CC[C@H]2C1=O | 0.3 |
| O=C1C2=CC[C@H]3C(=O)N(C[C@@H]4CCCO4)C(=O)[C@H]3[C@H]2[C@H](O)[C@@H]2O[C@H]12 | -0.246 |
| CO[C@@H]1C=CCC(=O)N[C@@H](C)C(=O)OC[C@@H](NS(=O)(=O)c2ccc(C)cc2)[C@H](C)C=CCC(=O)OC[C@H]1C | -0.0366 |
| C[C@@H]1CC[C@@H](C(=O)O)N[C@H]1c1cccc(N2CCOCC2)c1 | -0.581 |
| CO[C@@H]1COC(=O)[C@@H]2CCCN2C(=O)[C@@H](C)COC(=O)CCC[C@H]1C | 0.557 |
| O=C1[C@H]2[C@H]3[C@H](O)[C@H](O)CC(=NOC[C@@H](O)COCc4ccco4)[C@@H]3CC[C@H]2C(=O)N1C1CCCCC1 | -0.0177 |
| CC(CCC(=O)OC[C@H]1O[C@H](C#Cc2ccccc2)C=C[C@@H]1Oc1ccc(C)cc1)=NO[C@H](C)c1cn([C@@H]2COC[C@H]2O)nn1 | 0.0502 |
| C[C@H]1CC[C@H]2C(=O)N[C@H](Cc3ccccc3)C(=O)N2[C@@H]1c1ccccc1 | -0.306 |
| CC(=O)OC[C@H]1O[C@H](CC=NO[C@H](C)c2cn([C@@H]3COC[C@H]3O)nn2)C=C[C@@H]1OC(C)=O | -0.16 |
| O=C1CCCC=C1C(O)COCc1ccccc1 (stereo unspecified) | 0.08 |

| SMILES | composite z-score |
| --- | --- |
| COc1ccc(COC(=O)NN=C2C[C@@H](O)[C@@H](O)[C@@H]3[C@@H]4C(=O)N(C5CCCCC5)C(=O)[C@@H]4CC[C@@H]23)cc1 | -0.253 |
| COC(=O)CC=C[C@@H](C)[C@@H](C=NOC[C@@H](O)COCc1ccco1)OC | 0.0649 |
| O=C1[C@H]2[C@H]3[C@H](O)[C@H](O)CC(=NO[C@@H]4O[C@H](CO)[C@@H](O)[C@H](O)[C@H]4O)[C@@H]3CC[C@H]2C(=O)N1C[C@@H]1CCCO1 | -0.136 |
| O=C1[C@H]2[C@H]3[C@H](O)[C@H](O)CC(=NOC[C@@H](O)COCc4ccco4)[C@@H]3CC[C@H]2C(=O)N1Cc1ccccc1 | 0.173 |
| CCOC(=O)[C@H](Cc1ccccc1)NC(=O)CCC1CC(OC(=O)NCCc2ccc(F)cc2)CC2(CCCC(COC(=O)NCc3cccc(C(F)(F)F)c3)O2)O1 (stereo partly specified) | 0.137 |
| O=C1C=C[C@@H](O)[C@@H]2[C@@H]3C(=O)N(C4CCCCC4)C(=O)[C@@H]3CC[C@@H]12 | 0.196 |
| CCN1C(=O)[C@H]2[C@@H]3C(=CC[C@H]2C1=O)C(=O)[C@H]1O[C@H]1[C@H]3O | 0.426 |
| CCOC(=O)[C@H](Cc1ccccc1)NC(=O)CCC1CC(OC(=O)NCc2ccc3c(c2)OCO3)CC2(CCCC(COC(=O)NCCOc3ccccc3)O2)O1 (stereo partly specified) | -0.252 |
| CCN1C(=O)[C@H]2[C@H]3[C@H](O)[C@H](O)CC(=NO[C@H](C)c4cn([C@H](CO)Cc5ccccc5)nn4)[C@@H]3CC[C@H]2C1=O | 1.39 |
| COC(OC)[C@@H](C)[C@H](OC)[C@@H](C)[C@H](OC)c1ccccc1 | -0.266 |
| CO[C@@H]1COC(=O)[C@H](CCSC)NC(=O)CC=C[C@@H](C)COC(=O)[C@@H]2CCCN2C(=O)CC=C[C@H]1C | -0.328 |
| CC(C)=NO[C@H](C)c1cn([C@@H]2COC[C@H]2O)nn1 | 0.191 |
| CC(C)=NOC(C)CN1CCCc2nc(C)c(C)cc21 (stereo unspecified) | 1.37 |
| CC#CCOCCC=C1c2ccccc2[C@@H](OC)[C@@H]1C | -0.0059 |
| O=C1[C@H]2[C@H]3[C@H](O)[C@H](O)CC(=NO[C@@H]4O[C@H](CO)[C@@H](O)[C@H](O)[C@H]4O)[C@H]3CC[C@H]2C(=O)N1C[C@@H]1CCCO1 | 0.041 |
| O=C1C[C@H](c2ccccc2)[C@H](c2ccc(Br)cc2)O1 | -1.07 |
| CO[C@H]1COC(=O)CC=C[C@@H](C)COC(=O)[C@H]2CCCN2C(=O)CC=C[C@H]1C | 0.449 |
| O=C(NN=C1C[C@@H](O)[C@@H](O)[C@@H]2[C@@H]3C(=O)N(Cc4ccccc4)C(=O)[C@@H]3CC[C@H]12)OCc1ccccc1 | 0.0639 |
